Results published in PubChem BioAssay (NCATS).
Inconclusive results are not listed. Where a call stands in place of a potency, no number is given. Calls of active or inactive are those of the source. Unless noted, the call rests on the fitted dose curve; in most records, active means well fitted curve in the direction sought with a large enough effect; inconclusive means small, poorly fitted or top-dose-only effect, or another doubt; inactive means no such curve, though single readings can be large; an effect the other way counts as inactive or inconclusive.

Legend:
[1] = molecular target: 3',5'-cyclic-AMP phosphodiesterase 4B (Homo sapiens) (UniProt Q07343); test: qHTS Assay for Inhibitors of PDE-IV (AID 607; active means well fitted activation curve with a large enough effect in the main read-out, with a control signal flat, not every such curve was filed as active)
Chain of 3',5'-cyclic-AMP phosphodiesterase 4B (Homo sapiens) (Q07343 whole entry, looked up): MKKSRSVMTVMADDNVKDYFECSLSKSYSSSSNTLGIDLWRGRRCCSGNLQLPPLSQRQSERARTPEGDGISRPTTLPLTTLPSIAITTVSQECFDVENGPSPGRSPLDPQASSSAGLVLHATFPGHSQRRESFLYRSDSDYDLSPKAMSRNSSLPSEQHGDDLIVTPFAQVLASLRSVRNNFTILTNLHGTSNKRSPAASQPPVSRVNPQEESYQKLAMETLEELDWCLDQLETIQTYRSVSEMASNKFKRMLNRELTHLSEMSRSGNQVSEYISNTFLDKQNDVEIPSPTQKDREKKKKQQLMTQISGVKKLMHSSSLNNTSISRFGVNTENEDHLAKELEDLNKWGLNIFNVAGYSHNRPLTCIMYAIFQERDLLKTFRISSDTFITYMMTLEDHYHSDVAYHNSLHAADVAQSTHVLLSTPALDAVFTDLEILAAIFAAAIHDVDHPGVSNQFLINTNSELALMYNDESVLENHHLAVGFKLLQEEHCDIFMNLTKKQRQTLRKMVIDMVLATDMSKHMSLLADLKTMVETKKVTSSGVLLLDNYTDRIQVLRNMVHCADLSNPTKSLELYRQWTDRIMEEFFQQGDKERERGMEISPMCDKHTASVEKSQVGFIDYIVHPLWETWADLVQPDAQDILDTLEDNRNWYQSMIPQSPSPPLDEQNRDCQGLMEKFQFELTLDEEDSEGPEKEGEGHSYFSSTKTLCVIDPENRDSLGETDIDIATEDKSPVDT
Summary of the method: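 HEK293 ACTOne cells with CNG channel (1000/well), endogenous PDE4; membrane potential dye, compounds up to 22.9 uM final. Fluorescence Ex 535/Em 590; RO 20-1724 (100 uM final) as reference.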

3D7 = test: qHTS profiling for inhibitors of Plasmodium falciparum proliferation (AID 504749); further: nearly all actives have a fitted effect of over 60% in size; further: potency means the concentration at half of the fitted maximal effect; settings: P. falciparum in erythrocytes, SYBR Green DNA, 72 h; series mostly up to 12.8 µM
Summary of the method: (§1)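 In a 72 h erythrocytic culture (37 C, humidified, 5% CO2) at 2.5% hematocrit and 0.3% starting parasitemia, compounds were tested; SYBR Green I in detergent lysis buffer stained parasite DNA overnight.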

AS120 = test: as above; settings: P. falciparum in erythrocytes, SYBR Green DNA, 72 h; series mostly up to 12.8 µM
Summary of the method: as §1

CP217 = test: as above; settings: P. falciparum in erythrocytes, SYBR Green DNA, 72 h; series mostly up to 12.8 µM
Summary of the method: as §1

CP237 = test: as above; settings: P. falciparum in erythrocytes, SYBR Green DNA, 72 h; series mostly up to 12.8 µM
Summary of the method: as §1

CP250 = test: as above; settings: P. falciparum in erythrocytes, SYBR Green DNA, 72 h; series mostly up to 12.8 µM
Summary of the method: as §1

CP252 = test: as above; settings: P. falciparum in erythrocytes, SYBR Green DNA, 72 h; series mostly up to 12.8 µM
Summary of the method: as §1

CP266 = test: as above; settings: P. falciparum in erythrocytes, SYBR Green DNA, 72 h; series mostly up to 12.8 µM
Summary of the method: as §1

CP269 = test: as above; settings: P. falciparum in erythrocytes, SYBR Green DNA, 72 h; series mostly up to 12.8 µM
Summary of the method: as §1

CP305 = test: as above; settings: P. falciparum in erythrocytes, SYBR Green DNA, 72 h; series mostly up to 12.8 µM
Summary of the method: as §1

CP325 = test: as above; settings: P. falciparum in erythrocytes, SYBR Green DNA, 72 h; series mostly up to 12.8 µM
Summary of the method: as §1

CP329 = test: as above; settings: P. falciparum in erythrocytes, SYBR Green DNA, 72 h; series mostly up to 12.8 µM
Summary of the method: as §1

DIV30 = test: as above; settings: P. falciparum in erythrocytes, SYBR Green DNA, 72 h; series mostly up to 12.8 µM
Summary of the method: as §1

Dd2 = test: as above; settings: P. falciparum in erythrocytes, SYBR Green DNA, 72 h; series mostly up to 12.8 µM
Summary of the method: as §1

HB3 = test: as above; settings: P. falciparum in erythrocytes, SYBR Green DNA, 72 h; series mostly up to 12.8 µM
Summary of the method: as §1

JCK = test: as above; settings: P. falciparum in erythrocytes, SYBR Green DNA, 72 h; series mostly up to 12.8 µM
Summary of the method: as §1

N140 = test: as above; settings: P. falciparum in erythrocytes, SYBR Green DNA, 72 h; series mostly up to 12.8 µM
Summary of the method: as §1

SC27B = test: as above; settings: P. falciparum in erythrocytes, SYBR Green DNA, 72 h; series mostly up to 12.8 µM
Summary of the method: as §1

TAB113 = test: as above; settings: P. falciparum in erythrocytes, SYBR Green DNA, 72 h; series mostly up to 12.8 µM
Summary of the method: as §1

[2] = S16 Schwann cell viability assay (CellTiter-Glo assay) (AID 624031);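 further: native untransfected S16 rat Schwann cells; cellular ATP luminescence as a viability measure; nearly all actives have a fitted effect of over 70% in size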
Summary of the method: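 Rat S16 Schwann cells without reporter constructs received compound or DMSO for 24 h at 37 °C under 5% CO2. Cellular ATP was then quantified by CellTiter-Glo luminescence, with vehicle wells defined as 0% activity and cell-free wells as reference.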

| SMILES | outcome [1] | Potency (3D7) | Potency (AS120) | Potency (CP217) | Potency (CP237) | Potency (CP250) | Potency (CP252) | Potency (CP266) | Potency (CP269) | Potency (CP305) | Potency (CP325) | Potency (CP329) | Potency (DIV30) | Potency (Dd2) | Potency (HB3) | Potency (JCK) | Potency (N140) | Potency (SC27B) | Potency (TAB113) | outcome [2] |
| --- | --- | --- | --- | --- | --- | --- | --- | --- | --- | --- | --- | --- | --- | --- | --- | --- | --- | --- | --- | --- |
| C[C@H]1CS(=O)(=O)CCN1/N=C\c1ccc([N+](=O)[O-])o1 | inactive | inactive | inactive | inactive | inactive | inactive | inactive | inactive | inactive | inactive | inactive | inactive | inactive | inactive | inactive | inactive | inactive | inactive | inactive | – |
| C1CCN2C[C@@H]3C[C@@H](CN4CCCC[C@H]34)[C@H]2C1 | inactive | inactive | inactive | inactive | inactive | inactive | inactive | inactive | inactive | inactive | inactive | inactive | inactive | inactive | inactive | inactive | inactive | inactive | inactive | inactive |
| COc1cc(N[C@@H](C)CCCN)c2ncccc2c1 | inactive | 1.78 µM (active) | 794 nM (active) | 1.12 µM (active) | 2.51 µM (active) | 1.26 µM (active) | 1.26 µM (active) | – | 1.81 µM (active) | 1.81 µM (active) | 2.03 µM (active) | 3.61 µM (active) | 2.03 µM (active) | 1.41 µM (active) | 2.24 µM (active) | 3.98 µM (active) | 2.82 µM (active) | 2 µM (active) | 1.41 µM (active) | – |
| CC[C@](C)(CN(C)C)OC(=O)c1ccccc1 | inactive | inactive | inactive | inactive | – | inactive | inactive | inactive | inactive | inactive | inactive | inactive | inactive | 5.01 µM (active) | inactive | inactive | inactive | inactive | inactive | inactive |
| O=c1cc(-c2cccc(O)c2)oc2cc(O)ccc12 | inactive | – | – | – | – | – | – | – | – | – | – | – | – | – | – | – | – | – | – | – |
| CC(C)n1c(/C=C\[C@@H](O)C[C@@H](O)CC(=O)O)c(-c2ccc(F)cc2)c2ccccc21 | inactive | – | – | – | – | – | – | – | – | – | – | – | – | – | – | – | – | – | – | – |
| COC(=O)[C@@H]1[C@@H]2C[C@H]3c4[nH]c5cc(OC)ccc5c4CCN3C[C@@H]2C[C@H](OC(=O)c2cc(OC)c(OC)c(OC)c2)[C@H]1OC | inactive | – | – | – | – | – | – | – | – | – | – | – | – | – | – | – | – | – | – | – |
| Clc1ccc([C@H](Cn2ccnc2)OCc2c(Cl)cccc2Cl)c(Cl)c1 | – | 2.51 µM (active) | 1260 nM (active) | 2.24 µM (active) | 3.16 µM (active) | 2.51 µM (active) | 3.16 µM (active) | – | – | – | – | – | 7.21 µM (active) | 3.55 µM (active) | 3.98 µM (active) | – | 3.16 µM (active) | 1.58 µM (active) | 3.98 µM (active) | inactive |
| CC1(C)S[C@@H]2[C@H](NC(=O)[C@@H](N)c3ccccc3)C(=O)N2[C@H]1C(=O)O[C@H]1OC(=O)c2ccccc21 | inactive | inactive | inactive | inactive | inactive | inactive | inactive | inactive | inactive | inactive | inactive | inactive | inactive | inactive | inactive | inactive | inactive | inactive | inactive | inactive |
| CCN(CCCCOC(=O)c1ccc(OC)c(OC)c1)[C@@H](C)Cc1ccc(OC)cc1 | – | inactive | inactive | inactive | inactive | inactive | inactive | inactive | – | – | inactive | – | inactive | inactive | inactive | inactive | inactive | inactive | inactive | inactive |
| C[C@@H]1O[C@H](O[C@@H]2[C@H](C)O[C@H](O[C@@H]3[C@H](C)O[C@H](O[C@H]4CC[C@]5(C)[C@@H](CC[C@@H]6[C@H]5C[C@@H](O)[C@]5(C)[C@@H](C7=CC(=O)OC7)CC[C@]65O)C4)C[C@@H]3O)C[C@@H]2O)C[C@H](O)[C@@H]1O | inactive | – | – | – | – | – | – | – | – | – | – | – | – | – | – | – | – | – | – | – |
| C[C@@](N)(C(=O)O)c1cccc(CC(=O)O)c1 | inactive | – | – | – | – | – | – | – | – | – | – | – | – | – | – | – | – | – | – | – |
| O=C(OC[C@@H](O)CO)c1ccccc1Nc1ccnc2cc(Cl)ccc12 | inactive | inactive | inactive | inactive | inactive | inactive | inactive | inactive | inactive | inactive | inactive | inactive | inactive | inactive | inactive | inactive | inactive | inactive | inactive | inactive |
